SRC3 inh – SRC3 coactivator transcriptional activity inhibitors, primary screen, cell-based, luminescence. Nuclear receptor coactivator 3 (Homo sapiens), Q9Y6Q9. HEK293 GAL4-SRC3 luciferase reporter. inhibition, % at 3.6 µM. 360,000 compounds, 0.17% hits. AID 588352, 2011;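 active = inhibition above a per-campaign cutoff, the mean of all compounds plus 3 SD, cut at about 60% in these data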;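 also: 0% = DMSO-treated cells and 100% = gossypol-treated cells at 36 µM; higher means less SRC3-driven luciferase light from the GAL4 reporter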
NCOA2 inhibitor – inhibition of GAL4-SRC2 driven luciferase reporter, primary screen, SRC2 inhibitor project, cell-based, luminescence | Nuclear receptor coactivator 2 (Homo sapiens), Q15596 | HEK293 GAL4-SRC2 luciferase reporter | inhibition, % at 9 µM | 370,000 compounds, 0.17% hits;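 active = inhibition above the mean inhibition of all tested compounds plus 3 SD, set per campaign, cut at about 52% in these data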;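 also: 0% = DMSO treated cells and 100% = cells given Gossypol at 36 µM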
SRC1 inh – SRC1 coactivator transcriptional activity inhibitors, primary screen, cell-based, luminescence | 360,000 compounds, 0.12% hits | HEK293 GAL4-SRC1 luciferase reporter | inhibition, % at 3.6 µM | AID 588354, 2011;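 active = inhibition above the campaign mean plus 3 SD, with each screening campaign given its own cutoff, cut at about 60% in these data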;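 also: 0% = DMSO treated cells and 100% = gossypol at 36 µM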
Target sequence (Q15788 whole entry, looked up, the tested form may be a part): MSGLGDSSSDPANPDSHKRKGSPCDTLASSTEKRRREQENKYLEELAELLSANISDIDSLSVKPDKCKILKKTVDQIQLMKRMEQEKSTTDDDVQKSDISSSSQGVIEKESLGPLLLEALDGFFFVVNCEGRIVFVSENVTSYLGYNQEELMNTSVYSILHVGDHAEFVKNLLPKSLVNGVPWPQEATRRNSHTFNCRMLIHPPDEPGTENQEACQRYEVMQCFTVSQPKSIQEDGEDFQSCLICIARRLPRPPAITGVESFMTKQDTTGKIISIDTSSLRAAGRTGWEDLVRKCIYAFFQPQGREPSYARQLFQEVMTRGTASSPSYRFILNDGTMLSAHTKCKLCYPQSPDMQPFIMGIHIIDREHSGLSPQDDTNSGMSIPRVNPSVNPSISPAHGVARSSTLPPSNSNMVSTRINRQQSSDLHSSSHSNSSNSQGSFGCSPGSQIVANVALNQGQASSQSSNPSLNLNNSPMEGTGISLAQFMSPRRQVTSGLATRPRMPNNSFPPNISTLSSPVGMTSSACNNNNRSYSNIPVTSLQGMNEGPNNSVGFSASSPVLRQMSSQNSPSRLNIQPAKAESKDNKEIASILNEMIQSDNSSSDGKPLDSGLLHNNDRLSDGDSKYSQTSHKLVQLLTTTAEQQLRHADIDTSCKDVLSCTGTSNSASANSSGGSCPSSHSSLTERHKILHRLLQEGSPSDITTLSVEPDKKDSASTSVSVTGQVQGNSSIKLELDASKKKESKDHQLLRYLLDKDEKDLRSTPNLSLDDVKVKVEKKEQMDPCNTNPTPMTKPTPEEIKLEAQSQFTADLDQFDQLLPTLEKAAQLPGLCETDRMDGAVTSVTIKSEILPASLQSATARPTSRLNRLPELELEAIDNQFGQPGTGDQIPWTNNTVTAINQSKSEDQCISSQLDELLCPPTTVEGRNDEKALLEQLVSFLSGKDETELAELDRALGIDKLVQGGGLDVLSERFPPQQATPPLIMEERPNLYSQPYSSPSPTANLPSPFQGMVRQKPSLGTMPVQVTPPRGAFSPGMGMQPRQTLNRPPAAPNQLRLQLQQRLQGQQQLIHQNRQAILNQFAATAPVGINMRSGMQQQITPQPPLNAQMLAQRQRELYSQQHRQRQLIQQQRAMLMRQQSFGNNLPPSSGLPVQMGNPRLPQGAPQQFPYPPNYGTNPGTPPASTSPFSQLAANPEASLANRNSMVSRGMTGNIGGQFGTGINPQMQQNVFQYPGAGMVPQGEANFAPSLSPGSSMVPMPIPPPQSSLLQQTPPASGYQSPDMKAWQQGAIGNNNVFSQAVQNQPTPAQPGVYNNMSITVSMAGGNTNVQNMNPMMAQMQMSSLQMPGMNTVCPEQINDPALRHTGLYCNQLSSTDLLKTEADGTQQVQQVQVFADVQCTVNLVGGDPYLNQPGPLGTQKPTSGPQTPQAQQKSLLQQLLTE
LGR2 antag – inhibitors of bursicon-induced LGR2 CRE-luciferase signal, primary screen, cell-based, HEK293, CRE-luciferase reporter, bursicon stimulation. 380,000 compounds, 0.35% hits. Drosophila bursicon receptor LGR2 (rickets). bursicon-stimulated, 4 h. inhibition, % at 9.99 µM;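 active = drop in luminescence signal, shown as inhibition above about 50% in the replicate tests, limit read from the data, passing the limit was not always enough; inconclusive = probably only some replicates passing the limit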;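 also: agonist challenge used bursicon conditioned medium at about half maximal strength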
LRH-1 inv ag – LRH-1 (NR5A2) inverse agonists, primary screen, cell-based, luminescence, HEK293T, StAR-luciferase reporter. LRH-1 transfected, 24 h. inhibition, % at 3.6 µM. 360,000 compounds, 0.13% hits. Nuclear receptor subfamily 5 group A member 2 (Homo sapiens), O00482. AID 602396, 2012;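 active = inhibition above the mean inhibition of all tested compounds plus 3 SD, cut at about 73% in these data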;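 also: 0% = DMSO wells and 100% = reporter-only cells lacking LRH-1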
* = called active by the depositor; ? = inconclusive; / = no result given. Compounds with a hit are over-represented: about 0.48% of the library has one in this group of screens.

SMILES	SRC3 inh	NCOA2 inhibitor	SRC1 inh	LGR2 antag	LRH-1 inv ag
O=C(CN1C(=O)c2ccccc2S1(=O)=O)Nc1ncc(Cl)cc1Cl	4	16	-15	69*	-5
Cc1c(CC(=O)NCCC(=O)O)c(=O)oc2cc3oc4c(c3cc12)CCCC4	-6	6	-6	-6	-4
COc1ccc(-n2c(C)c([N+](=O)[O-])c3ccc(O)c(CN(C)C)c32)cc1	61	54*	69*	/	28
CCC(=O)N1[C@H](CO)[C@H]2c3ccccc3N(C(=O)c3ccc4c(c3)OCO4)C[C@H]21	/	/	/	-8	/
Cc1cc(-c2nc3ccccc3s2)ccc1N	-119	-30	-129	54*	-140
CC(C)N=c1scc(-c2cccs2)n1/N=C/c1ccc(O)c(O)c1O	-57	14	-21	-37	-27
CCOc1ccc(Nc2nc(N)c3ccccc3n2)cc1	-90	-18	-103	96*	-141
CCC1C/C(=C\c2cccnc2)C(=O)/C(=C/c2cccnc2)C1 (centres undefined)	45	92*	-394	/	52
Cc1ccc(C(=O)Nc2ccc3ncccc3c2)cc1	-35	-16	-48	74*	-132
CCCCCCn1c2c(c(=N)c3c1CCC3)CCC2	75*	-8	67*	22	92*
Cc1cccc(NS(=O)(=O)c2ccc(NC(=O)CN(c3cc([N+](=O)[O-])ccc3C)S(C)(=O)=O)cc2)c1	40	54*	17	10	19
COc1ccc(NC(=O)Nc2ccc3c(c2)C(=O)N([C@@H](C)CO)C[C@@H](C)[C@H](CN(C)S(=O)(=O)c2c(C)noc2C)OCCCC[C@H](C)O3)cc1	/	/	/	6	/
Cc1ccc(-c2cc(C(=O)N3CCCC3)no2)cc1	-41	10	-73	/	-103
O=C(NCCc1c[nH]c2ccccc12)OCCCCOC(=O)NCCc1c[nH]c2ccccc12	2	1	9	84*	15
CC(C)c1ccc(/C=C/C(=O)Nc2nc3ccc([N+](=O)[O-])cc3s2)cc1	12	-7	-11	/	-3
CCCN1C(=O)/C(=C/c2nc3ccccc3c(=O)[nH]2)c2ccccc21	19	-7	8	10	-10
CC(C)(C)C(=O)Nc1ccc(N=Nc2ccccc2)cc1	51	46	52	72*	38
CCCCOc1ccc(-c2cnc3ccccc3n2)cc1	-86	-36	-91	70*	-175
N#C[C@@H]1[C@H](c2ccccc2-c2ccc(F)cc2)[C@H](CO)N1C(=O)NC1CCCC1	/	/	/	-9	/
CCN1CCN(C(=S)c2ccc(-c3ccccc3)cc2)CC1	18	71*	28	-7	11
Fc1ccc(-n2nnc(-c3cnc4ccccc4c3)n2)cc1	-128	-17	-80	79*	-140
Nc1nc(Nc2ccccc2)nc2ccccc12	-87	-17	-84	/	-125
COc1ccc(NC(=O)Nc2ccc3c(c2)C(=O)N([C@H](C)CO)C[C@@H](C)[C@H](CN(C)S(=O)(=O)c2ccc(Cl)cc2)OCCCC[C@@H](C)O3)cc1	/	/	/	0	/
COc1ccc2c3c(n(C)c2c1)[C@@H](CO)N(C(=O)c1cccc(F)c1)CC31CN(CC2CC2)C1	/	/	/	-1	/
O=C(/C=C/c1ccccc1)CC(O)(c1ccccc1)C(F)(F)F (centres undefined)	72*	40	40	/	20
SMILES	SRC3 inh	NCOA2 inhibitor	SRC1 inh	LGR2 antag	LRH-1 inv ag
CN(C)NC1=CC(=[N+]2CCCC2)CC(C)(C)C1	24	-4	-2	7	6
COC(=O)c1cc(=O)n(Cc2ccc(OC)c(OC)c2)c(=Nc2ccc(F)cc2)s1	19	-16	19	62*	6
O=Cc1s/c(=N\S(=O)(=O)c2ccccc2)n(CCCCl)c1Cl	-6	-9	-22	72*	-2
O=C(C1CCCC1)N1C[C@H]2[C@@H](c3ccccc31)[C@H](CO)N2C(=O)Nc1cccc(F)c1	/	/	/	-1	/
O=C(CCCN1C(=O)/C(=C/c2ccccc2Cl)SC1=S)NNC(=O)c1ccccc1	40	81*	37	30	37
Oc1cc(Nc2ccccc2)cc2cccnc12	-13	8	-2	27	21
COc1ccc2cc(CNCCOCCOCCNCc3ccc4cc(OC)ccc4c3)ccc2c1	1	-24	-14	103*	-13
C[C@@H]1CN([C@@H](C)CO)C(=O)c2cc(NS(=O)(=O)c3cccs3)ccc2O[C@@H]1CN(C)Cc1ccncc1	/	/	/	5	/
CCC(=O)NC(c1ccccc1OC)c1ccc2cccnc2c1O (centres undefined)	37	/	23	/	32
CCOc1ccc(C(=O)Nc2cccc(C(=O)O)c2C)cc1Cl	-6	-39	-97	70*	-114
CCOC(=O)c1c(C)[nH]c(C(=O)OCC(=O)Nc2ccc(Cl)cn2)c1C	-6	-6	-8	5	-4
c1ccc(-c2nnc(-c3ccccn3)nc2NC2CCCCC2)cc1	78*	14	50	11	67
O=C(O)c1cc(N/N=C/C(Cl)=C/c2ccccc2)ccc1Cl	-101	-44	-125	73*	-283
COc1ccccc1C#Cc1ccc([C@H]2[C@H](C#N)N(C(=O)C3CCCC3)[C@H]2CO)cc1	/	/	/	80*	/
O=C(C[C@H]1C=C[C@@H](NC(=O)CCN2CCCCC2)[C@H](CO)O1)Nc1ccccc1	/	/	/	12	/
COc1ccc(S(=O)(=O)N(C)C[C@@H]2Oc3ccc(NC(=O)Nc4cccc5ccccc45)cc3CC(=O)N([C@@H](C)CO)C[C@@H]2C)cc1	/	/	/	-8	/
CCCC(=O)N1CC2(C1)CN(C(C)=O)[C@H](CO)c1c2c2ccc(OC)cc2n1C	/	/	/	1	/
